# Measured values published in PubChem BioAssay (EPA / NIEHS).
# Activity calls are given as the source filed them. How the source made its calls: active means hit-call score of the fitted dose curve at least 0.9, where 1 is the maximum; inactive means score below 0.9.
# Columns and labels:
# Conditions in all cases: mRNA level, 48 h; actives raise or lower the signal
# [1] = read-out: Cyclin D2 (CCND2), CCND2 (gene 894); assay: LTEA_HepaRG_CCND2: Life Technologies and Expression Analysis (LTEA) Assay for Cyclin D2 (CCND2) using HepaRG (AID 2283449);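 further: CCND2 transcript measured by TaqMan qRT-PCR and normalised to three housekeeping genes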
# Outline: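 HepaRG, 48 h dosing, 8-pt half-log curve from 100 uM, 0.5% DMSO; duplicate wells. Readout: CCND2 transcript by microfluidic qRT-PCR, housekeeping-normalised; bidirectional fit vs DMSO baseline.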
# [2] = read-out: Cyclin Dependent Kinase Inhibitor 1A (CDKN1A), CDKN1A (gene 1026); assay: LTEA_HepaRG_CDKN1A: Life Technologies and Expression Analysis (LTEA) Assay for Cyclin Dependent Kinase Inhibitor 1A (CDKN1A) using HepaRG (AID 2283450)
# Outline: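 HepaRG, 48 h dosing, 8-pt half-log series from 100 uM top, 0.5% DMSO vehicle, duplicates. Readout: TaqMan qRT-PCR of CDKN1A transcript, housekeeping-normalized (ACTB, GAPDH, POLR2A). Up/down curve fit relative to DMSO.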
# [3] = read-out: Cyclin D1 (CCND1), CCND1 (gene 595); assay: LTEA_HepaRG_CCND1: Life Technologies and Expression Analysis (LTEA) Assay for Cyclin D1 (CCND1) using HepaRG (AID 2283451)
# Outline: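 qRT-PCR (Fluidigm 96.96 array) read-out of transcript level, housekeeping-normalized (ACTB/GAPDH/POLR2A). HepaRG cells, 48 h chemical exposure, 8-point half-log series from 100 uM, 0.5% DMSO vehicle; gain or loss relative to DMSO baseline.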
# [4] = read-out: catalase (CAT), CAT (gene 847); assay: LTEA_HepaRG_CAT: Life Technologies and Expression Analysis (LTEA) Assay for catalase (CAT) using HepaRG (AID 2283452)
# Outline: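 HepaRG cells in serum-free induction medium, 0.5% DMSO vehicle, exposed 48 h in duplicate over 8 half-log concentrations from 100 uM. CAT mRNA measured by qRT-PCR, normalized to ACTB, GAPDH, POLR2A; bidirectional fit versus DMSO.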
# [5] = read-out: CFLAR gene, CFLAR (gene 8837); assay: LTEA_HepaRG_CFLAR: Life Technologies and Expression Analysis (LTEA) Assay for CFLAR gene using HepaRG (AID 2283455)
# Outline: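 qRT-PCR read-out (Fluidigm/TaqMan) of CFLAR mRNA, normalized to three housekeeping genes, in differentiated human HepaRG cells after 48 h chemical exposure; 8-point half-log series from 100 uM in 0.5% DMSO; bidirectional curve fitting versus DMSO.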
# [6] = read-out: Forkhead box O1 (FOXO1), FOXO1 (gene 2308); assay: LTEA_HepaRG_FOXO1: Life Technologies and Expression Analysis (LTEA) Assay for Forkhead box O1 (FOXO1) using HepaRG (AID 2283456)
# Outline: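 HepaRG, 48 h exposure, 8-pt half-log series from 100 uM in 0.5% DMSO, duplicates; Fluidigm qRT-PCR mRNA, housekeeping-normalised; bidirectional fit vs DMSO baseline.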
# [7] = read-out: growth arrest and DNA damage 45 (GADD45A), GADD45A (gene 1647); assay: LTEA_HepaRG_GADD45A: Life Technologies and Expression Analysis (LTEA) Assay for growth arrest and DNA damage 45 (GADD45A) using HepaRG (AID 2283458)
# Outline: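 HepaRG, 48 h exposure, 8 conc. (top 100 uM, half-log steps), 0.5% DMSO vehicle, duplicates. Read-out: qRT-PCR mRNA level, housekeeping-normalized (ACTB/GAPDH/POLR2A). Curves fit bidirectionally vs DMSO baseline.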
# [8] = read-out: Forkhead box O3 (FOXO3), FOXO3 (gene 2309); assay: LTEA_HepaRG_FOXO3: Life Technologies and Expression Analysis (LTEA) Assay for Forkhead box O3 (FOXO3) using HepaRG (AID 2283459)
# Outline: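 qRT-PCR readout of FOXO3 transcript, normalized to three housekeeping genes (ACTB, GAPDH, POLR2A); gain or loss fitted against 0.5% DMSO vehicle. HepaRG cells, 48 h chemical exposure, 8-point half-log series, top 100 uM.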
# [9] = read-out: ABC Transporter (ABCB1), ABCB1 (gene 5243); assay: LTEA_HepaRG_ABCB1: Life Technologies and Expression Analysis (LTEA) Assay for ABC Transporter (ABCB1) using HepaRG (AID 2283460)
# Outline: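 HepaRG, 48 h exposure, 8-pt half-log series from 100 uM, 0.5% DMSO vehicle, duplicates. Readout: ABCB1 transcript by Fluidigm TaqMan qRT-PCR, housekeeping-normalized; bidirectional curve fit vs DMSO baseline.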
# [10] = read-out: growth arrest and DNA damage 45 (GADD45B), GADD45B (gene 4616); assay: LTEA_HepaRG_GADD45B: Life Technologies and Expression Analysis (LTEA) Assay for growth arrest and DNA damage 45 (GADD45B) using HepaRG (AID 2283461)
# Outline: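 qRT-PCR read-out (Fluidigm TaqMan, housekeeping-normalized) of mRNA change in human HepaRG cells after 48 h chemical exposure; 8-point curve, top 100 uM, half-log steps, 0.5% DMSO vehicle; gain or loss fitted relative to DMSO baseline.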
# [11] = read-out: ABC Transporter (ABCC3), ABCC3 (gene 8714); assay: LTEA_HepaRG_ABCC3: Life Technologies and Expression Analysis (LTEA) Assay for ABC Transporter (ABCC3) using HepaRG (AID 2283462)
# Outline: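 qRT-PCR read-out of ABCC3 transcript, normalized to three housekeeping genes (ACTB, GAPDH, POLR2A), after 48 h chemical exposure of human HepaRG cells. Eight half-log concentrations, highest 100 uM, in 0.5% DMSO; gain or loss fitted relative to DMSO baseline.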
# [12] = read-out: ABC Transporter (ABCB11), ABCB11 (gene 8647); assay: LTEA_HepaRG_ABCB11: Life Technologies and Expression Analysis (LTEA) Assay for ABC Transporter (ABCB11) using HepaRG (AID 2283463)
# Outline: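 HepaRG, 48 h exposure, 8-pt half-log CRC top 100 uM, 0.5% DMSO vehicle, duplicates. Readout: TaqMan qRT-PCR of ABCB11 mRNA, housekeeping-normalized (ACTB/GAPDH/POLR2A). Bidirectional fit vs DMSO baseline.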
# [13] = read-out: ABC Transporter (ABCC2), ABCC2 (gene 1244); assay: LTEA_HepaRG_ABCC2: Life Technologies and Expression Analysis (LTEA) Assay for ABC Transporter (ABCC2) using HepaRG (AID 2283464)
# Outline: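 qRT-PCR (TaqMan, Fluidigm array) read-out of ABCC2 mRNA, normalized to three housekeeping genes. Differentiated HepaRG cells were treated 48 h in serum-free induction medium with 8-point half-log series from 100 uM in 0.5% DMSO; curves fitted bidirectionally relative to DMSO.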
# [14] = read-out: Broad substrate specificity ATP-binding cassette transporter ABCG2 (Homo sapiens) (UniProt Q9UNQ0); assay: LTEA_HepaRG_ABCG2: Life Technologies and Expression Analysis (LTEA) Assay for ABC Transporter (ABCG2) using HepaRG (AID 2283465)
# Outline: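 HepaRG, 48 h exposure, 8-pt half-log series from 100 uM, 0.5% DMSO vehicle, duplicates. Readout: ABCG2 transcript by qRT-PCR (Fluidigm array), housekeeping-normalized; bidirectional curve fit relative to DMSO baseline.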
# [15] = read-out: ATP-citrate lyase (ACLY), ACLY (gene 47); assay: LTEA_HepaRG_ACLY: Life Technologies and Expression Analysis (LTEA) Assay for ATP-citrate lyase (ACLY) using HepaRG (AID 2283466)
# Outline: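 qRT-PCR readout of ACLY transcript after 48 h chemical treatment of HepaRG cells; expression normalized to three housekeeping genes. Eight-point half-log series, highest 100 uM, 0.5% DMSO vehicle. Gain or loss fitted against DMSO baseline.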
# [16] = read-out: Peroxisomal acyl-coenzyme A oxidase 1 (ACOX1) gene, ACOX1 (gene 51); assay: LTEA_HepaRG_ACOX1: Life Technologies and Expression Analysis (LTEA) Assay for Peroxisomal acyl-coenzyme A oxidase 1 (ACOX1) gene using HepaRG (AID 2283467)
# Outline: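 HepaRG, 48 h chemical exposure, 8-pt half-log series from 100 uM top, 0.5% DMSO vehicle, duplicates. Readout: ACOX1 mRNA by Fluidigm qRT-PCR, housekeeping-normalized; bidirectional fit vs DMSO baseline.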
# [17] = read-out: Alkaline Phosphatase, Placental (ALPP) gene, ALPP (gene 250); assay: LTEA_HepaRG_ALPP: Life Technologies and Expression Analysis (LTEA) Assay for Alkaline Phosphatase, Placental (ALPP) gene using HepaRG (AID 2283468);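 on AC50: differentiated human HepaRG liver cells in serum-free induction medium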
# Outline: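 qRT-PCR readout of ALPP mRNA (Fluidigm TaqMan), normalized to ACTB/GAPDH/POLR2A, after 48 h chemical exposure of HepaRG cells; 8-point half-log series, top 100 uM, 0.5% DMSO vehicle. Bidirectional curve fit versus DMSO baseline.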
# Chain of Broad substrate specificity ATP-binding cassette transporter ABCG2 (Homo sapiens) (Q9UNQ0 whole entry, looked up): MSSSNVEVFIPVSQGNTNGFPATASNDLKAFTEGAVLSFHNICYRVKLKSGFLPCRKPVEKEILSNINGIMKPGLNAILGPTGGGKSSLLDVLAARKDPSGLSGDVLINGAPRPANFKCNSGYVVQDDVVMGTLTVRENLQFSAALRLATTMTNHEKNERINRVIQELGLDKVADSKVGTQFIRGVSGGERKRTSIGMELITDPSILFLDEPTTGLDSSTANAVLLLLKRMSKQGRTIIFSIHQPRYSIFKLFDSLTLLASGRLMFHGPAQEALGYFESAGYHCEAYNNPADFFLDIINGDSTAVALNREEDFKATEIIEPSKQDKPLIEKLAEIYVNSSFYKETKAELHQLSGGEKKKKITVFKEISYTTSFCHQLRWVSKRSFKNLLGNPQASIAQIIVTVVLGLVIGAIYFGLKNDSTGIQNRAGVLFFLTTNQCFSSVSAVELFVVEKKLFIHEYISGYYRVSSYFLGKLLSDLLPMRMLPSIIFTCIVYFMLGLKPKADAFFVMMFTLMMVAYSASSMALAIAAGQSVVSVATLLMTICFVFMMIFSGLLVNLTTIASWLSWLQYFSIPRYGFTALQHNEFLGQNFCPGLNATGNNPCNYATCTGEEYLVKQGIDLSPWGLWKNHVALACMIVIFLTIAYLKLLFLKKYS
structure (smiles),measurement,setting,value
CC(C)(C)c1ccc(CSc2cnn(C(C)(C)C)c(=O)c2Cl)cc1,outcome,[1],inactive
same,AC50,[2],2300 nM (active)
same,outcome,[3],inactive
same,AC50,[4],1850 nM (active)
same,outcome,[5],inactive
same,AC50,[6],2120 nM (active)
same,AC50,[7],1990 nM (active)
same,AC50,[8],1490 nM (active)
same,AC50,[9],4660 nM (active)
same,outcome,[10],inactive
same,outcome,[11],inactive
same,AC50,[12],2210 nM (active)
same,AC50,[13],9030 nM (active)
same,AC50,[14],2890 nM (active)
same,AC50,[15],1720 nM (active)
same,outcome,[16],inactive
same,AC50,[17],1080 nM (active)
CCOC(=O)C(Cl)Cc1cc(-n2nc(C)n(C(F)F)c2=O)c(F)cc1Cl (stereo not given),outcome,[2],inactive
same,outcome,[3],inactive
same,outcome,[4],inactive
same,outcome,[5],inactive
same,outcome,[6],inactive
same,outcome,[7],inactive
same,outcome,[8],inactive
same,AC50,[9],50000 nM (active)
same,outcome,[10],inactive
same,outcome,[11],inactive
same,outcome,[12],inactive
same,outcome,[13],inactive
same,outcome,[14],inactive
same,outcome,[15],inactive
same,outcome,[16],inactive
same,outcome,[17],inactive
COC(=O)C(C)Oc1ccc(Oc2ccc(Cl)cc2Cl)cc1 (stereo not given),outcome,[1],inactive
same,outcome,[2],inactive
same,outcome,[3],inactive
same,outcome,[4],inactive
same,outcome,[5],inactive
same,AC50,[6],13700 nM (active)
same,outcome,[7],inactive
same,outcome,[8],inactive
same,outcome,[9],inactive
same,outcome,[10],inactive
same,outcome,[11],inactive
same,AC50,[12],45700 nM (active)
same,outcome,[13],inactive
same,outcome,[14],inactive
same,outcome,[15],inactive
same,AC50,[16],21700 nM (active)
same,outcome,[17],inactive
